Measurements as given in PubChem BioAssay AID1159580 (chemical genetic matrix, 2015).
Several values for one entry are separate records, joined by “and”; a condition that tells them apart may be missing. Equal values may be shown once. The whole screen tested about 5,500 compounds, of which about 2,000 (36%) were called active. Inconclusive results (about 18%) are left out. Cut-off read from the data, not from the text of the source: active = normalized growth mostly below about 0.91 (no sharp cut-off); inconclusive = no clear call, values can overlap the other calls; inactive = mostly above about 0.92. Some of the results follow.

Experiment: chemical genetic growth profiling, strain panel (AID 1159580);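 note: tested at 20 µM; growth read once vehicle control cultures reached saturation at 30 °C; 1 = growth at the plate median or of vehicle wells; lower values mean less growth of the strain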
Settings: S. cerevisiae deletion strains, growth OD

Measured: normalized growth

CC(=O)CC1CCCCN1 (configuration not stated)
inactive: locus YAL013W, strain DEP1, active compounds read low 1.01 | locus YAL021C, strain ccr4, active compounds read low 1.02 | locus YAL026C, strain drs2, active compounds read low 1.01 | locus YAL030W, strain snc1, active compounds read low 1.02 | locus YBL061C, strain skt5, active compounds read low 1.02 | locus YBR009C, strain hhf1, active compounds read low 1.02 | locus YBR021W, strain FUR4, active compounds read low 0.985 | locus YBR023C, strain chs3, active compounds read low 1.03 | locus YBR171W, strain sec66, active compounds read low 1.02 | locus YBR229C, strain ROT2, active compounds read low 1.02 | locus YBR231C, strain swc5, active compounds read low 1.01 | locus YBR279W, strain paf1, active compounds read low 1.03 | locus YCL011C, strain gbp2, active compounds read low 1.02 | locus YCL016C, strain dcc1, active compounds read low 1.03 | locus YCL029C, strain bik1, active compounds read low 0.99 | locus YCL061C, strain MRC1, active compounds read low 1.01 | locus YCL069W, strain vba3, active compounds read low 1 | locus YCR088W, strain abp1, active compounds read low 1.02 | locus YDL005C, strain med2, active compounds read low 1.02 | locus YDL035C, strain GPR1, active compounds read low 1.02 | locus YDL040C, strain nat1, active compounds read low 1.02 | locus YDL074C, strain BRE1, active compounds read low 1.03 | locus YDL101C, strain DUN1, active compounds read low 1.02 | locus YDL134C, strain PPH21, active compounds read low 1.01 | locus YDL185W, strain tfp1, active compounds read low 1 | locus YDL192W, strain arf1, active compounds read low 0.992 | locus YDR001C, strain nth1, active compounds read low 1.01 | locus YDR069C, strain doa4, active compounds read low 1.01 | locus YDR101C, strain arx1, active compounds read low 0.982 | locus YDR137W, strain rgp1, active compounds read low 1.04 | locus YDR150W, strain NUM1, active compounds read low 1.02 | locus YDR159W, strain sac3, active compounds read low 1.01 | locus YDR162C, strain NBP2, active compounds read low 1.03 | locus YDR195W, strain ref2 0.982 | locus YDR297W, strain sur2, active compounds read low 1.01 | locus YDR318W, strain mcm21, active compounds read low 0.993 | locus YDR334W, strain swr1, active compounds read low 1 | locus YDR335W, strain msn5, active compounds read low 1.01 | locus YDR388W, active compounds read low 0.992 | locus YDR392W, strain spt3, active compounds read low 0.981 | locus YDR502C, strain sam2, active compounds read low 1 | locus YEL003W, strain gim4, active compounds read low 1.01 | locus YEL037C, strain rad23, active compounds read low 1.02 | locus YEL061C, strain CIN8 (second series), active compounds read low 1.02 | locus YEL061C, strain CIN8, active compounds read low 1.02 | locus YER015W, strain faa2, active compounds read low 1.02 | locus YER016W, strain bim1, active compounds read low 1.02 | locus YER110C, active compounds read low 0.988 | locus YER111C, strain swi4, active compounds read low 1.02 | locus YER155C, strain BEM2 (second series), active compounds read low 1.01 | locus YER155C, strain BEM2, active compounds read low 1.01 | locus YER167W, strain BCK2, active compounds read low 1.01 | locus YFR010W, strain ubp6, active compounds read low 1.01 | locus YGL078C, strain dbp3, active compounds read low 0.991 | locus YGL086W, strain mad1, active compounds read low 0.991 | locus YGL167C, strain pmr1, active compounds read low 1.02 | locus YGL173C, strain kem1, active compounds read low 1.01 | locus YGL227W, strain vid30, active compounds read low 1.02 | locus YGL240W, strain doc1, active compounds read low 1.01 | locus YGL248W, strain PDE1, active compounds read low 1.02 | locus YGL253W, strain hxk2, active compounds read low 1.02 | locus YGR078C, strain PAC10, active compounds read low 1.02 | locus YGR135W, strain pre9, active compounds read low 1 | locus YGR229C, strain SMI1, active compounds read low 1.03 | locus YGR252W, strain gcn5, active compounds read low 0.915 | locus YHR013C, strain ard1, active compounds read low 1.02 | locus YHR027C, strain rpn1, active compounds read low 1.01 | locus YHR030C, strain SLT2, active compounds read low 1.01 and 0.991 | locus YHR079C, strain IRE1 (second series), active compounds read low 0.994 | locus YHR079C, strain IRE1, active compounds read low 1 | locus YHR094C, strain hxt1, active compounds read low 0.991 | locus YHR129C, strain ARP1, active compounds read low 0.974 | locus YHR142W, strain chs7, active compounds read low 1.02 | locus YHR200W, strain rpn10, active compounds read low 0.982 | locus YIL066C, strain RNR3, active compounds read low 1.02 | locus YIL073C, strain SPO22, active compounds read low 1.01 | locus YIL125W, strain kgd1, active compounds read low 0.99 | locus YIR030C, strain dcg1, active compounds read low 0.993 | locus YJL092W, strain hpr5, active compounds read low 1.01 | locus YJL095W, strain BCK1 (second series), active compounds read low 1.02 | locus YJL095W, strain BCK1, active compounds read low 1.01 and 0.998 | locus YJL115W, strain asf1, active compounds read low 1.02 | locus YJL129C, strain trk1, active compounds read low 1.04 | locus YJL134W, strain LCB3, active compounds read low 1.01 | locus YJL154C, strain vps35, active compounds read low 1.02 | locus YJL164C, strain tpk1, active compounds read low 1.03 | locus YJL166W, strain qcr8, active compounds read low 1.03 | locus YJL168C, strain set2, active compounds read low 0.991 | locus YJL187C, strain SWE1 (second series), active compounds read low 1.02 | locus YJL187C, strain SWE1, active compounds read low 1.01 | locus YJR043C, strain POL32, active compounds read low 0.992 | locus YJR066W, strain TOR1, active compounds read low 0.975
